# From PubChem BioAssay (EPA / NIEHS)
# Where “and” joins values, the source holds several entries; their conditions need not be identical. Equal entries are not always repeated. Records with an inconclusive call do not appear. The source holds several records for some structures; these can differ, active in one and inactive in another. Calls of active or inactive are those of the source. Rule for the calls, unless noted: active = hit-call score of the fitted dose curve at least 0.9, where 1 is the maximum; inconclusive = response in the unintended direction; inactive = score below 0.9.
# Columns and labels:
# [1] = read-out: X-box binding protein 1 (XBP1), XBP1 (gene 7494); experiment: LTEA_HepaRG_XBP1: Life Technologies and Expression Analysis (LTEA) Assay for X-box binding protein 1 (XBP1) using HepaRG (AID 2283540; active = hit-call score of the fitted dose curve at least 0.9, where 1 is the maximum; inactive = score below 0.9); details: mRNA level, 48 h; actives raise or lower the signal
# Method in brief: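 Differentiated human HepaRG cells in serum-free induction medium were exposed in duplicate for 48 h to eight half-log concentrations up to 100 uM in 0.5% DMSO. XBP1 mRNA was quantified by qRT-PCR, normalised to ACTB, GAPDH and POLR2A, with bidirectional fitting against DMSO.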
# [2] = LTEA_HepaRG_LDH_cytotoxicity: Cytotoxicity Assessment in the Life Technologies and Expression Analysis (LTEA) Assay (AID 2283563);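 for AC50: LDH activity released into spent culture medium as a marker of cell death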
# Method in brief: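 Differentiated human HepaRG cells, plated 48 h beforehand, were switched to serum-free induction medium and exposed for 48 h to eight half-log concentrations (top 100 uM) in 0.5% DMSO. LDH was measured in spent medium; activity was fitted relative to DMSO vehicle.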
# [3] = ATG_XTT_Cytotoxicity: Cytotoxicity Assessment in the Attagene TRANS-FACTORIAL HepG2 Assay (AID 2283584);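 for AC50: cells exposed to compound for 24 h before reading; active means loss of viability signal versus DMSO baseline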
# Method in brief: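 HepG2 human liver cells, transiently transfected with multiple GAL4-UAS reporter units, were dosed and read at 24 h by XTT as cell number. Loss of signal was fitted relative to DMSO negative control baseline.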
# [4] = target: Cellular tumor antigen p53 (Homo sapiens) (UniProt P04637); experiment: TOX21_p53_BLA_p2_ratio: Tox21 HCT-116 p53 Agonism Beta-lactamase Assay, Ratio, Phase 2 (AID 2283592)
# Sequence of Cellular tumor antigen p53 (Homo sapiens) (P04637 whole entry, looked up): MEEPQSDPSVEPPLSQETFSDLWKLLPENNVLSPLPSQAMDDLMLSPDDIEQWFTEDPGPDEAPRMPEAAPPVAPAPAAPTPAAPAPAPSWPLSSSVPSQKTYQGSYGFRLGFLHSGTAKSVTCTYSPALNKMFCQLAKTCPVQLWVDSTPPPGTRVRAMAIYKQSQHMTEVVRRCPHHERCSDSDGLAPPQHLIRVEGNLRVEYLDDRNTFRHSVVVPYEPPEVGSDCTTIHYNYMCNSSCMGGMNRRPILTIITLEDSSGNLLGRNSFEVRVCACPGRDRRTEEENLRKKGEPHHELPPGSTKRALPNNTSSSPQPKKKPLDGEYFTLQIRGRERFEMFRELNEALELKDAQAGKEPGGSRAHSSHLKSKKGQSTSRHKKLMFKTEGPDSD
# Method in brief: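 Ratio endpoint: beta-lactamase cleavage of CCF4-AM, blue (460 nm) over green (530 nm). HCT116 reporter line; 16 h treatment, 37C; substrate 2 h RT.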
# [5] = target: Cellular tumor antigen p53 (Homo sapiens) (UniProt P04637); experiment: TOX21_p53_BLA_p5_ratio: Tox21 HCT-116 p53 Agonism Beta-lactamase Assay, Ratio, Phase 5 (AID 2283599)
# Method in brief: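 Beta-lactamase reporter ratio (blue 460 nm over green 530 nm, 405 nm excitation) after 2 h CCF4-AM loading, in HCT-116 cells exposed 16 h at 37 C to compounds pinned at 217-fold dilution. Increases relative to DMSO baseline scored.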
# [6] = TOX21_p53_BLA_p5_viability: Viability Assessment in the Tox21 HCT-116 p53 Agonism Beta-lactamase Assay, Phase 5 (AID 2283600)
# Method in brief: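 Luciferase-coupled ATP quantitation of cells treated for 16 h (37C, 5% CO2) with test chemicals delivered in DMSO via a 217-fold dilution; 4000 cells/well; reagent incubated 30 min at room temperature before luminescence reading.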
# [7] = target: Cellular tumor antigen p53 (Homo sapiens) (UniProt P04637); experiment: TOX21_p53_BLA_p4_ratio: Tox21 HCT-116 p53 Agonism Beta-lactamase Assay, Ratio, Phase 4 (AID 2283601)
# Method in brief: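 Signal is the blue/green (460nm/530nm) ratio of cleaved versus uncleaved CCF4-AM substrate, read after 2 h substrate loading. Cells were HCT116 carrying the p53-responsive beta-lactamase reporter, dosed 16 h at 37C, 5% CO2; CellTiter-Glo measured in parallel.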
# [8] = Tanguay_ZF_120hpf_MORT_legacy: (Legacy) Oregon State University Tanguay Lab 120 Hour Post-fertilization zebrafish Assay for Mortality (AID 2283633)
# Method in brief: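 Dechorionated Tropical 5D wild-type zebrafish embryos, one per well from 6 hpf, were statically exposed at 28C in the dark until 120 hpf (0.64% DMSO final). Mortality was scored as present/absent by brightfield microscopy, fitted positively versus DMSO.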
# [9] = Tanguay_ZF_120hpf_YSE_legacy: (Legacy) Oregon State University Tanguay Lab 120 Hour Post-fertilization zebrafish Assay for Yolk Sac Edema (AID 2283634);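 for AC50: actives raise the incidence of yolk sac edema above the DMSO baseline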
# Method in brief: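 Tropical 5D wild-type embryos, dechorionated with pronase at 4 hpf, were exposed singly from 6 hpf to 120 hpf under static, sealed, dark conditions at 28C with 0.64% DMSO final. Yolk sac edema was scored present/absent by brightfield microscopy.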
# [10] = Tanguay_ZF_120hpf_EYE_legacy: (Legacy) Oregon State University Tanguay Lab 120 Hour Post-fertilization zebrafish Assay for Eye Malformation (AID 2283636);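 note: binary presence or absence of eye malformation scored by brightfield in 120 hpf larvae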
# Method in brief: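 Binary brightfield scoring of eye defects at 120 hpf after static exposure from 6 hpf of single pronase-dechorionated wild-type embryos (28C, 0.64% DMSO). Non-mortality endpoints omitted where embryos died; fit vs DMSO.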
# [11] = Tanguay_ZF_120hpf_SNOU_legacy: (Legacy) Oregon State University Tanguay Lab 120 Hour Post-fertilization zebrafish Assay for Snout Malformation (AID 2283637)
# Method in brief: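 Binary snout-malformation call at 120 hpf in wild-type 5D embryos, chorion removed by pronase, under static exposure from 6 hpf at 28C (0.64% DMSO). Embryos dying by 24 or 120 hpf excluded.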
# [12] = Tanguay_ZF_120hpf_PE_legacy: (Legacy) Oregon State University Tanguay Lab 120 Hour Post-fertilization zebrafish Assay for Pericardial Edema (AID 2283640);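 for AC50: potency for increased incidence of pericardial edema versus DMSO baseline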
# Method in brief: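 Tropical 5D wild-type zebrafish embryos were exposed statically to 120 hpf at 28C, sealed and foil-covered, in 0.64% DMSO final. Pericardial edema was scored present/absent by brightfield microscopy; dead embryos were not scored.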
# [13] = Tanguay_ZF_120hpf_BRAI_legacy: (Legacy) Oregon State University Tanguay Lab 120 Hour Post-fertilization zebrafish Assay for Brain Malformation (AID 2283641)
# Method in brief: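 Tropical 5D wild-type zebrafish embryos were exposed statically in sealed, foil-covered plates at 28C until 120 hpf, with 0.64% (vol/vol) final DMSO. Brain malformation was scored present/absent by brightfield microscopy, relative to DMSO baseline.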
# [14] = Tanguay_ZF_120hpf_SOMI_legacy: (Legacy) Oregon State University Tanguay Lab 120 Hour Post-fertilization zebrafish Assay for Somite Malformation (AID 2283647)
# Method in brief: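 Tropical 5D wild-type zebrafish embryos, dechorionated with pronase at 4 hpf, were placed singly at 6 hpf and statically exposed until 120 hpf at 28C in 0.64% DMSO. Somite malformation was scored present/absent by brightfield microscopy versus DMSO.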
# [15] = TOX21_p53_BLA_p2_viability: Viability Assessment in the Tox21 HCT-116 p53 Agonism Beta-lactamase Assay, Phase 2 (AID 2283591);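 note: compound exposure lasted 16 h at 37 °C; actives lower the ATP signal meaning cytotoxicity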
# Method in brief: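 Cytotoxicity readout: CellTiter-Glo ATP luminescence, 30 min at room temperature, after the beta-lactamase read. Cells were HCT116 exposed 16 h at 37C to compounds pin-transferred at 217-fold dilution from DMSO stocks.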
# [16] = TOX21_p53_BLA_p3_viability: Viability Assessment in the Tox21 HCT-116 p53 Agonism Beta-lactamase Assay, Phase 3 (AID 2283593);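 note: cells exposed to compound for 16 h before reading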
# Method in brief: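 Cellular ATP was quantified by CellTiter-Glo luminescence, read after 30 min at room temperature. Beforehand, HCT116 cells (4000/well) received compound 5 h post-seeding, 217-fold diluted from DMSO, then incubated 16 h at 37C.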
# [17] = target: Cellular tumor antigen p53 (Homo sapiens) (UniProt P04637); experiment: TOX21_p53_BLA_p3_ratio: Tox21 HCT-116 p53 Agonism Beta-lactamase Assay, Ratio, Phase 3 (AID 2283596)
# Method in brief: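 Cells were seeded at 4000/well, rested 5 h at 37C, then dosed with DMSO compound solutions (217-fold dilution) for 16 h. CCF4-AM substrate was loaded for 2 h at room temperature, and the 460/530 nm emission ratio was fitted for gain of signal versus DMSO.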
# [18] = TOX21_p53_BLA_p4_viability: Viability Assessment in the Tox21 HCT-116 p53 Agonism Beta-lactamase Assay, Phase 4 (AID 2283597);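 note: hits lower the luminescence signal meaning cytotoxicity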
# Method in brief: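 Cytotoxicity was inferred from loss of CellTiter-Glo luminescence. HCT116 cells had been dosed with compounds after 5 h plating, incubated 16 h at 37C and 5% CO2, and exposed to the CCF4-AM substrate for 2 h.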
# [19] = Tanguay_ZF_120hpf_AXIS_legacy: (Legacy) Oregon State University Tanguay Lab 120 Hour Post-fertilization zebrafish Assay for Body Axis Malformation (AID 2283635);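 for AC50: potency for an increased fraction of larvae scored with body axis malformation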
# Method in brief: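 Tropical 5D wild-type zebrafish embryos, dechorionated with pronase at 4 hpf, were placed singly in wells at 6 hpf and exposed statically to test chemical (0.64% DMSO final) at 28C until 120 hpf, then scored by brightfield for body axis defects.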
# [20] = Tanguay_ZF_120hpf_OTIC_legacy: (Legacy) Oregon State University Tanguay Lab 120 Hour Post-fertilization zebrafish Assay for Otic Vesicle Malformation (AID 2283639)
# Method in brief: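 Statically exposed wild-type 5D zebrafish embryos, kept sealed and dark at 28C through 120 hours post fertilization, were examined by brightfield microscopy for otic vesicle defects. Responses were recorded as present or absent and analysed relative to DMSO.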
compound,measurement,setting,value
NC(=O)O,outcome,[1],inactive
same,outcome,[2],inactive
same,outcome,[3],inactive
same,outcome,[4],inactive
same,outcome,[5],inactive
same,outcome,[6],inactive
same,outcome,[7],inactive
same,outcome,[8],inactive
same,outcome,[9],inactive
same,outcome,[10],inactive
same,outcome,[11],inactive
same,outcome,[12],inactive
same,outcome,[13],inactive
same,outcome,[14],inactive
O=C1C2(Cl)C3(Cl)C4(Cl)C(Cl)(Cl)C5(Cl)C3(Cl)C1(Cl)C5(Cl)C24Cl (stereo not drawn),AC50,[1],92.4 µM (active)
same,AC50,[2],72.1 µM (active)
same,AC50,[3],31.8 µM (active) and 35.1 µM (active)
same,outcome,[3],inactive
same,AC50,[15],73.9 µM (active) and 73.7 µM (active)
same,AC50,[4],82.6 µM (active) and 60.4 µM (active)
same,AC50,[16],80.6 µM (active) and 78.5 µM (active)
same,AC50,[17],72.4 µM (active) and 85.4 µM (active)
same,AC50,[18],68.4 µM (active) and 66.4 µM (active)
same,AC50,[5],83.8 µM (active) and 85 µM (active)
same,AC50,[6],82 µM (active) and 83.7 µM (active)
same,AC50,[7],83.2 µM (active) and 60.3 µM (active)
same,outcome,[8],inactive
same,AC50,[9],72.1 µM (active)
same,AC50,[19],6.6 µM (active)
same,AC50,[10],79.7 µM (active)
same,AC50,[11],9.66 µM (active)
same,outcome,[20],inactive
same,AC50,[12],38.8 µM (active)
same,outcome,[13],inactive
same,outcome,[14],inactive
CC(C)(C)CC(C)(C)c1ccc(O)cc1,outcome,[1],inactive
same,AC50,[2],77 µM (active)
same,AC50,[3],26.7 µM (active) and 58.4 µM (active) and 53.9 µM (active)
same,outcome,[3],inactive
same,AC50,[15],64.5 µM (active) and 42.4 µM (active)
same,AC50,[4],74.7 µM (active) and 35.4 µM (active)
same,AC50,[16],35 µM (active)
same,outcome,[16],inactive
same,AC50,[17],41.9 µM (active)
same,outcome,[17],inactive
same,AC50,[5],61.9 µM (active) and 38.6 µM (active)
same,AC50,[6],65.3 µM (active) and 39.6 µM (active)
same,outcome,[8],inactive
same,outcome,[9],inactive
same,outcome,[19],inactive
same,outcome,[10],inactive
same,outcome,[20],inactive
same,outcome,[12],inactive
same,outcome,[14],inactive
CCCCCCCCc1ccc(O)cc1,outcome,[1],inactive
same,outcome,[2],inactive
same,outcome,[3],inactive
same,outcome,[15],inactive
same,outcome,[4],inactive
same,outcome,[16],inactive
same,outcome,[17],inactive
same,outcome,[18],inactive
same,outcome,[5],inactive
same,outcome,[6],inactive
same,outcome,[8],inactive
same,outcome,[9],inactive
same,outcome,[19],inactive
same,outcome,[10],inactive
same,outcome,[11],inactive
same,outcome,[20],inactive
same,outcome,[12],inactive
same,outcome,[13],inactive
same,outcome,[14],inactive
ClCC(Cl)CCl,outcome,[1],inactive
same,outcome,[2],inactive
same,outcome,[3],inactive
same,outcome,[15],inactive
same,outcome,[4],inactive
same,outcome,[16],inactive
same,outcome,[17],inactive
same,outcome,[18],inactive
same,outcome,[5],inactive
same,outcome,[6],inactive
same,outcome,[7],inactive
same,outcome,[8],inactive
same,outcome,[19],inactive
same,outcome,[11],inactive
same,outcome,[20],inactive
same,outcome,[12],inactive
same,outcome,[13],inactive
same,outcome,[14],inactive
CCOP(=S)(OCC)Oc1nc(Cl)c(Cl)cc1Cl,outcome,[1],inactive
same,outcome,[2],inactive
same,outcome,[15],inactive
same,outcome,[4],inactive
same,outcome,[16],inactive
same,outcome,[17],inactive
same,outcome,[18],inactive
same,outcome,[5],inactive
same,outcome,[8],inactive
same,outcome,[9],inactive
same,outcome,[19],inactive
same,outcome,[10],inactive
same,outcome,[11],inactive
same,outcome,[20],inactive
same,outcome,[12],inactive
same,outcome,[13],inactive
same,outcome,[14],inactive
